# Source: ChEMBL document CHEMBL1961873, “Compounds: GSK PKIS; Assays: Nanosyn kinase panel” (2012)
# How the values were obtained:
# [1] = target: T1, Mitogen-activated protein kinase 12 (Homo sapiens) (UniProt P53778); details: at 1 µM;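 further: values are averaged p38gamma kinase inhibition readings, compounds tested at 1 µM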
# T1 sequence (whole entry): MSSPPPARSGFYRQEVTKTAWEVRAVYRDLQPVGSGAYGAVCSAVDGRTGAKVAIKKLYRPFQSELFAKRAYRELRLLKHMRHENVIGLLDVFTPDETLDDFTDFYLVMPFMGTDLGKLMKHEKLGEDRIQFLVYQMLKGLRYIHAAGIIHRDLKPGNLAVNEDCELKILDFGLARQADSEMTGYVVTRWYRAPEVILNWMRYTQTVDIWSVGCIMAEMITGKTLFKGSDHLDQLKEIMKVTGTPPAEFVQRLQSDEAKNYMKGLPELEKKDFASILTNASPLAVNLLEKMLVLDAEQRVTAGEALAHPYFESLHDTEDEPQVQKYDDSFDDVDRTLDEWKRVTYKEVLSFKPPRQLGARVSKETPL
# [2] = target: SRSF protein kinase 1 (Homo sapiens) (UniProt Q96SB4); details: at 0.1 µM
# Sequence of SRSF protein kinase 1 (Homo sapiens) (Q96SB4 whole entry, canonical isoform): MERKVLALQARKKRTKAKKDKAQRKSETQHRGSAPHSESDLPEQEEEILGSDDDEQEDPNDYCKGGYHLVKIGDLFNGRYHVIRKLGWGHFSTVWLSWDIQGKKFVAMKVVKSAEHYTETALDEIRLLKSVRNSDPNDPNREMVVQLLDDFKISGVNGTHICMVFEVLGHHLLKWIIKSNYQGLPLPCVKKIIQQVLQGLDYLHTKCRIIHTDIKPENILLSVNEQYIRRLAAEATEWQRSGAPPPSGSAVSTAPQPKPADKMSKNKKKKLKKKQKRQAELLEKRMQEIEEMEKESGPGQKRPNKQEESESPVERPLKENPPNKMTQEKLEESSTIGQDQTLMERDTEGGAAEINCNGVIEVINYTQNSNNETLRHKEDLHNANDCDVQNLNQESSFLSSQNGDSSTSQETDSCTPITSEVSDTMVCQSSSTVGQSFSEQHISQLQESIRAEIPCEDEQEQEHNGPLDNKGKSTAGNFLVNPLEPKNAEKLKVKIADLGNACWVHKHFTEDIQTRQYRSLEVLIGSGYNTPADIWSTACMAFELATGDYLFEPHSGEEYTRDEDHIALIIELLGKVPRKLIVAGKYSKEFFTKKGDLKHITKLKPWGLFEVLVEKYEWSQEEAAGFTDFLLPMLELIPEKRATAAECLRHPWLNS
# [3] = target: SRSF protein kinase 1 (Homo sapiens) (UniProt Q96SB4); details: at 1 µM
# [4] = target: Phosphatidylinositol 4,5-bisphosphate 3-kinase catalytic subunit alpha isoform (Homo sapiens) (UniProt P42336); details: at 0.1 µM
# Sequence of Phosphatidylinositol 4,5-bisphosphate 3-kinase catalytic subunit alpha isoform (Homo sapiens) (P42336 whole entry, canonical isoform): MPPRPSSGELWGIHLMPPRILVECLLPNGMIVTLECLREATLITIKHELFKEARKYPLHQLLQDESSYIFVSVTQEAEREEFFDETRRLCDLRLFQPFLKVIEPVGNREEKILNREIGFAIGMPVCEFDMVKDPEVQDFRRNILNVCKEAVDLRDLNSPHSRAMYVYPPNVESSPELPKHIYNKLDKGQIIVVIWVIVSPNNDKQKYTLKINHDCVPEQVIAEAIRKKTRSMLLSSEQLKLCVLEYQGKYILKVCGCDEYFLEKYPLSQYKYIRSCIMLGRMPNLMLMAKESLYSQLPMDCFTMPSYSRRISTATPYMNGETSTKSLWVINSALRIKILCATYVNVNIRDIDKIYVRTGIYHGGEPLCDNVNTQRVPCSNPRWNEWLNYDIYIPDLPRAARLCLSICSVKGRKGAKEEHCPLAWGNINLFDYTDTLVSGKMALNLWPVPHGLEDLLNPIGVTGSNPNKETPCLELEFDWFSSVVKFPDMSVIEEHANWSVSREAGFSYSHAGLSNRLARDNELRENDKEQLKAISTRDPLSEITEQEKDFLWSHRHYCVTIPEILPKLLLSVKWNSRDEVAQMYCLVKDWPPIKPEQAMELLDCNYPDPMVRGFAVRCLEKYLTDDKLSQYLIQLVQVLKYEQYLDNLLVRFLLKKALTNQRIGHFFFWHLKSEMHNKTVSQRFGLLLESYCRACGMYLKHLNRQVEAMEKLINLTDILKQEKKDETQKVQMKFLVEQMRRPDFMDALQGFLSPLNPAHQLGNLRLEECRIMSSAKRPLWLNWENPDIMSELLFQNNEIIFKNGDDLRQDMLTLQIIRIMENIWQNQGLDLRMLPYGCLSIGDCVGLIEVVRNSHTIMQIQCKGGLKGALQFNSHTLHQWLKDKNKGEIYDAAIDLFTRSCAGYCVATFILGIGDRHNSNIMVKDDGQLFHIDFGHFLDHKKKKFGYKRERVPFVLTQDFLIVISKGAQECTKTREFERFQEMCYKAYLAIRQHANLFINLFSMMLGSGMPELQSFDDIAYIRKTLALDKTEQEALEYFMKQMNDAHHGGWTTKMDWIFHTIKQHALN
# [5] = target: Phosphatidylinositol 4,5-bisphosphate 3-kinase catalytic subunit alpha isoform (Homo sapiens) (UniProt P42336); details: at 1 µM
# [6] = target: T2, Phosphatidylinositol 4,5-bisphosphate 3-kinase catalytic subunit delta isoform (Homo sapiens) (UniProt O00329); details: at 0.1 µM
# T2 sequence (whole entry): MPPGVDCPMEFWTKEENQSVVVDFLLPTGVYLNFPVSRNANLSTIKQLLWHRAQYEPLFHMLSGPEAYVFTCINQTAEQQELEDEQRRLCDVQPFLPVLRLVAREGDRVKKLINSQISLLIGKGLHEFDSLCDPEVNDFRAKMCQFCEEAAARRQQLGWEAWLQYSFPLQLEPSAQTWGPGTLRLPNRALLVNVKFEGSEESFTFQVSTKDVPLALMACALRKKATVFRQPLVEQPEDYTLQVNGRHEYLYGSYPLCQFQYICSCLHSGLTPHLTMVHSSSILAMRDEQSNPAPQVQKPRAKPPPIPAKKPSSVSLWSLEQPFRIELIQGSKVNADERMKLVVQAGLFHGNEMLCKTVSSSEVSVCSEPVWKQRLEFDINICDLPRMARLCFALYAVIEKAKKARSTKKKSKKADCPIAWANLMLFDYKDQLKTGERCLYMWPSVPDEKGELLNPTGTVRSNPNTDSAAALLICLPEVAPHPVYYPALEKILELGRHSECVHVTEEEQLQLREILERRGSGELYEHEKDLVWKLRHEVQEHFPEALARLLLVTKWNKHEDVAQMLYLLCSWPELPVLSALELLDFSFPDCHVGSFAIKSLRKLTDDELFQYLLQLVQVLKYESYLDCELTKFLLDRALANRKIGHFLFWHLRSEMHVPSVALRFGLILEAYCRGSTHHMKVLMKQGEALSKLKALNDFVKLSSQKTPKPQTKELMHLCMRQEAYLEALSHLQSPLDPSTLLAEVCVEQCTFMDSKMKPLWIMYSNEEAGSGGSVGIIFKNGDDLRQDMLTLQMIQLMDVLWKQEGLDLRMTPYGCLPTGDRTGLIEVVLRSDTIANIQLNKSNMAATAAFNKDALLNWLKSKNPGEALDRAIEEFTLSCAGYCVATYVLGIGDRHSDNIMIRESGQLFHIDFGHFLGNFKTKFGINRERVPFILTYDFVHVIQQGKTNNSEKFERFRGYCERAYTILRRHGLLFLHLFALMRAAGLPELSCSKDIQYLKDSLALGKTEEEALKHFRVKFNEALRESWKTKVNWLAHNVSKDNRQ
# [7] = target: T2, Phosphatidylinositol 4,5-bisphosphate 3-kinase catalytic subunit delta isoform (Homo sapiens); details: at 1 µM
# [8] = target: Phosphatidylinositol 4-kinase beta (Homo sapiens) (UniProt Q9UBF8); details: at 0.1 µM
# Sequence of Phosphatidylinositol 4-kinase beta (Homo sapiens) (Q9UBF8 2-816 limits assumed): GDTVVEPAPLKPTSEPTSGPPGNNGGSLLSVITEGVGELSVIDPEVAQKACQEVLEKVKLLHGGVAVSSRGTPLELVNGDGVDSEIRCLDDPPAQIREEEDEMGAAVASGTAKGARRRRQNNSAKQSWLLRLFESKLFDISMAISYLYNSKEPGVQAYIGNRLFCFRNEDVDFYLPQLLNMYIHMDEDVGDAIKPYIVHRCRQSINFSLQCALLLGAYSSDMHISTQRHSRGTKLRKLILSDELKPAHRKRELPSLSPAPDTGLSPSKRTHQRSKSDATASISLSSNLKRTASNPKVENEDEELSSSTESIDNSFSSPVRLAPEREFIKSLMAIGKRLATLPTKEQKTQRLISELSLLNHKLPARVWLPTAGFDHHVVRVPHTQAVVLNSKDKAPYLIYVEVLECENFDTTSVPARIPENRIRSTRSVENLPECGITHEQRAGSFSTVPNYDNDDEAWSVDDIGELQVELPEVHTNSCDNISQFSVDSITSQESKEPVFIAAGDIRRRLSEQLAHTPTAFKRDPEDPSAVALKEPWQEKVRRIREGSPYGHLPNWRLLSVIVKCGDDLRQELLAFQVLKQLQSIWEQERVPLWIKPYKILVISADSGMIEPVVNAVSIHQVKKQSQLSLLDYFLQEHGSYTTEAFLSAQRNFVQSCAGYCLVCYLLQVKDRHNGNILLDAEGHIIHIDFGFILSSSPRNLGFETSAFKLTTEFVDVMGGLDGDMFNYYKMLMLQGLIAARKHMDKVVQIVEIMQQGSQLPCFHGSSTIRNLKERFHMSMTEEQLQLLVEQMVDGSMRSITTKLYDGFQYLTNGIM
# [9] = target: Phosphatidylinositol 4-kinase beta (Homo sapiens) (UniProt Q9UBF8); details: at 1 µM
# [10] = target: Sphingosine kinase 1 (Homo sapiens) (UniProt Q9NYA1); details: at 0.1 µM
# Sequence of Sphingosine kinase 1 (Homo sapiens) (Q9NYA1 whole entry): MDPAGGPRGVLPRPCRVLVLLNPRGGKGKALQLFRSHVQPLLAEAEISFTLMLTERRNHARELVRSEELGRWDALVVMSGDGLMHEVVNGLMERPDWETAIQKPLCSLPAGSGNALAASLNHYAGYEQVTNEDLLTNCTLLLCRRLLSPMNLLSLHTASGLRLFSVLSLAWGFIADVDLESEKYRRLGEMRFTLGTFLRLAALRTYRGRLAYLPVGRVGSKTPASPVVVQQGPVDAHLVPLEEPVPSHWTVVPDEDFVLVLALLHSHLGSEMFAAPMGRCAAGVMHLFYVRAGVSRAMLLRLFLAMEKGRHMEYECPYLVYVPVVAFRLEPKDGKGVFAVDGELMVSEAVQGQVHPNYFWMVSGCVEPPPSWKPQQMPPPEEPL
# [11] = target: Sphingosine kinase 1 (Homo sapiens) (UniProt Q9NYA1); details: at 1 µM
# [12] = target: T3, Sphingosine kinase 2 (Homo sapiens) (UniProt Q9NRA0); details: at 0.1 µM
# T3 sequence (whole entry): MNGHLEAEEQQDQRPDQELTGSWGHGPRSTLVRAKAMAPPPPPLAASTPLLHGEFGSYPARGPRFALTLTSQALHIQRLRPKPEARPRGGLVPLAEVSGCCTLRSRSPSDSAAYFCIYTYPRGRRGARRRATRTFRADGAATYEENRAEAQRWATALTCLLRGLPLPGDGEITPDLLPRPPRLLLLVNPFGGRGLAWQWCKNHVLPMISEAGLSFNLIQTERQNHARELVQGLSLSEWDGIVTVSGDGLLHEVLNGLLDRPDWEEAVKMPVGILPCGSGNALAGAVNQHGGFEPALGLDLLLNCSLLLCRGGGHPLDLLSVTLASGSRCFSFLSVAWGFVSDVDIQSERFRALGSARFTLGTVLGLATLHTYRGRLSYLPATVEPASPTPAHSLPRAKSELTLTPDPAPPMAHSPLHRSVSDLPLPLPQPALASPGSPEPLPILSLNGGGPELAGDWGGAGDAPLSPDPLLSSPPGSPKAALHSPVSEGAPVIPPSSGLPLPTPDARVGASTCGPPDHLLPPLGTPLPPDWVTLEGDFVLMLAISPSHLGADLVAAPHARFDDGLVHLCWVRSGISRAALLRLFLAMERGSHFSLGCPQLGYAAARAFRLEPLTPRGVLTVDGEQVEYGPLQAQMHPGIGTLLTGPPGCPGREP
# [13] = target: T3, Sphingosine kinase 2 (Homo sapiens); details: at 1 µM
# [14] = target: Casein kinase II subunit alpha (Homo sapiens) (UniProt P68400); details: at 0.1 µM
# Sequence of Casein kinase II subunit alpha (Homo sapiens) (P68400 whole entry, looked up): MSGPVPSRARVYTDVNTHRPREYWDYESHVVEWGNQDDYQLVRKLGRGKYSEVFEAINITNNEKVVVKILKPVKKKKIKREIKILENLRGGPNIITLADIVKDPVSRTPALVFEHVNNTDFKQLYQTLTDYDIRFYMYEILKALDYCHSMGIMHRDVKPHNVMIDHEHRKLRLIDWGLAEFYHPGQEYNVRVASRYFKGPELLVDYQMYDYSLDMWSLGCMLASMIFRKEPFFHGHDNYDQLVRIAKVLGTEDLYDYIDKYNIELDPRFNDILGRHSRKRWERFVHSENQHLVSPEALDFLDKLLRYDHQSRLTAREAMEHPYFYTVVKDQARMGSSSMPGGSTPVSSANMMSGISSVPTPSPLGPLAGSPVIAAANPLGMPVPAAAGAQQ
# [15] = target: Casein kinase II subunit alpha (Homo sapiens) (UniProt P68400); details: at 1 µM
# [16] = target: T4, Inhibitor of nuclear factor kappa-B kinase subunit alpha (Homo sapiens) (UniProt O15111); details: at 0.1 µM
# T4 sequence (whole entry): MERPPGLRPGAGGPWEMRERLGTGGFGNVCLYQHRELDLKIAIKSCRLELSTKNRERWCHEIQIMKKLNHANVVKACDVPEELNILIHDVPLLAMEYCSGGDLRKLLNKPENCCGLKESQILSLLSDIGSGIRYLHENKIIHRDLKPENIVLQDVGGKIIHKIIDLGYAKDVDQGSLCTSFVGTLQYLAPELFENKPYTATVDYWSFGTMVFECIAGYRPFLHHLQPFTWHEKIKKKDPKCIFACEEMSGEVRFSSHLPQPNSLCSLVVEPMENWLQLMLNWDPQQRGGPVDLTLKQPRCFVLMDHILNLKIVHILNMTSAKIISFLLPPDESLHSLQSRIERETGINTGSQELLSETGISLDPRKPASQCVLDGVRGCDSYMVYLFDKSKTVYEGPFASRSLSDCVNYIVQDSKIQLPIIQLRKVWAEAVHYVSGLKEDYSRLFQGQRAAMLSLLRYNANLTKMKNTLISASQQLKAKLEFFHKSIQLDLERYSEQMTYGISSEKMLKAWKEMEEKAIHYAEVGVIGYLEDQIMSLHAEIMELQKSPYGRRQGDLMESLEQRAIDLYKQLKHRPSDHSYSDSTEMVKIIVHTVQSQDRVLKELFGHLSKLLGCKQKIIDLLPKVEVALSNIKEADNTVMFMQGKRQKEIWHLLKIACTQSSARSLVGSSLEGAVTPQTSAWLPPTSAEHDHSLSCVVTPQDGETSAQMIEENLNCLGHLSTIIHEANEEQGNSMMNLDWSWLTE
# [17] = target: T4, Inhibitor of nuclear factor kappa-B kinase subunit alpha (Homo sapiens); details: at 1 µM
# [18] = target: T5, Inhibitor of nuclear factor kappa-B kinase subunit beta (Homo sapiens) (UniProt O14920); details: at 0.1 µM
# T5 sequence (whole entry): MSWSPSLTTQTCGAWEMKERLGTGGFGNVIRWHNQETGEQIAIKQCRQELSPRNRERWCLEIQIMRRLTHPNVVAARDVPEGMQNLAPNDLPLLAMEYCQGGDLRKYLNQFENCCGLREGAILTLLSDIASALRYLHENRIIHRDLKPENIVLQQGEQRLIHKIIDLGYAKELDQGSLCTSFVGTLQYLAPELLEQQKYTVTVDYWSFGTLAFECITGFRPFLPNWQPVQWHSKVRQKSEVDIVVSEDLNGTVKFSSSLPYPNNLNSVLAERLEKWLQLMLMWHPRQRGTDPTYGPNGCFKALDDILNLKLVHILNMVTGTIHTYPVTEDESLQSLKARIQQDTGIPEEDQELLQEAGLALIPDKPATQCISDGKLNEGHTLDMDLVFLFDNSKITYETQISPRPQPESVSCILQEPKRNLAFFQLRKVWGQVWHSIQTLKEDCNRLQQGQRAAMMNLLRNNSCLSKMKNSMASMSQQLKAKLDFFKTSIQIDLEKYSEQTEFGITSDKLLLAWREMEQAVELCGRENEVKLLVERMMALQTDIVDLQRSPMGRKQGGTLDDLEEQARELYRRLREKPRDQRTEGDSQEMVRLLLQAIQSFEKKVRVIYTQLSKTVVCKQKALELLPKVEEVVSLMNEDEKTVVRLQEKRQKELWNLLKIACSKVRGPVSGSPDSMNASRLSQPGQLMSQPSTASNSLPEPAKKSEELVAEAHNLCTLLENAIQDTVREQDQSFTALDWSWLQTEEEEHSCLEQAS
# [19] = target: T5, Inhibitor of nuclear factor kappa-B kinase subunit beta (Homo sapiens); details: at 1 µM
# [20] = target: T6, Inhibitor of nuclear factor kappa-B kinase subunit epsilon (Homo sapiens) (UniProt Q14164); details: at 0.1 µM;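 further: mean inhibition of IKKε reported, from the GSK PKIS dataset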
# T6 sequence (whole entry): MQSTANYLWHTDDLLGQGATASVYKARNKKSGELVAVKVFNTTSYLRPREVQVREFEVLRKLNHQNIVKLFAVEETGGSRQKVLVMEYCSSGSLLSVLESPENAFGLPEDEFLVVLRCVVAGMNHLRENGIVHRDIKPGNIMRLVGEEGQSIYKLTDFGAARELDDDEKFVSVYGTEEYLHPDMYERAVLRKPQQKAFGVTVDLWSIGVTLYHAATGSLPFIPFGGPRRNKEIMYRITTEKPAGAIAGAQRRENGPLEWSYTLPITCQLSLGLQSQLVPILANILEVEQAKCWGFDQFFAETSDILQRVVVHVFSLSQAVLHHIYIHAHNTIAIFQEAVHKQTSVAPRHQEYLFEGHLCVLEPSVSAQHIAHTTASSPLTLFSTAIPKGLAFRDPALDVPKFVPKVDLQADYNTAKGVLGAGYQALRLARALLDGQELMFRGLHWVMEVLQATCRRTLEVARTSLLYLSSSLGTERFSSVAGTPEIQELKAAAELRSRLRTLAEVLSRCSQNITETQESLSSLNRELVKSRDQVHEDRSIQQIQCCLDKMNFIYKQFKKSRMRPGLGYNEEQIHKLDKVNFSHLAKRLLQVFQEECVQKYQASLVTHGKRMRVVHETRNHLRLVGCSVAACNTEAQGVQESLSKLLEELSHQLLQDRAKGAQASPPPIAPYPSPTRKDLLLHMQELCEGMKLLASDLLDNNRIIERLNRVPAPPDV
Structure (SMILES),inhibition [1] [%],inhibition [2] [%],inhibition [3] [%],inhibition [4] [%],inhibition [5] [%],inhibition [6] [%],inhibition [7] [%],inhibition [8] [%],inhibition [9] [%],inhibition [10] [%],inhibition [11] [%],inhibition [12] [%],inhibition [13] [%],inhibition [14] [%],inhibition [15] [%],inhibition [16] [%],inhibition [17] [%],inhibition [18] [%],inhibition [19] [%],inhibition [20] [%]
Cc1nnc(-c2cccc(-c3ccc(C(=O)NCC4CC4)cc3)c2)o1,2.67,-0.9,2.29,2.25,2.72,-0.87,-2.41,-0.63,-1.44,-1.27,-1.04,0.67,-1.45,5.98,8.99,-9.01,-3.16,6.42,5.6,7.79
NS(=O)(=O)c1cccc(N/C=C2\C(=O)Nc3ccccc32)c1,2.84,-2.16,-4.31,4.33,7.3,4.26,7.6,-1.97,2.07,7.2,-0.2,0.81,0.83,2.24,3.93,4.81,3.57,6.37,4.39,6.35
COc1cccc(-n2ncc3c(N/N=C/c4ccc(C(=O)NCCN(C)C)cc4)ncnc32)c1,4.67,-1.63,-2.59,2.48,20.2,4.52,16.3,-3.13,5.75,5.89,0.56,0.23,1.39,31,62.2,1.29,4.43,1.09,0.86,-1.79
